Screening data from PubChem.
RGS7-Gao reg: modulates binding of RGS7 to human Galphao. P09471. Multiplexed bead flow cytometry; actives lie on both sides. binding response (% of control), % at 10 µM. hit rate 0.35% among 220,000. AID 1439; in the data active means binding response below about 49% or above about 150%; inconclusive means no clear call, values can overlap the other calls; inactive means in between;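 further: fluorescent Galphao held in activated GDP-AlF4 state binding bead-coupled RGS7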
Avidin fluor: avidin bead compound fluorescence profile. Avidin beads, compound fluorescence 488/530 nm, flow cytometry; hits give high values. fluorescence (KMESF) at 10 µM. hit rate 0.38% among 220,000. AID 1775; in the data active means fluorescence above about 47
RGS4-Gao reg: modulates binding of RGS4 to human Galphao; Multiplexed bead flow cytometry; actives lie on both sides; binding response (% of control), % at 10 µM; hit rate 0.33% among 220,000; AID 1415; in the data active means binding response below about 49% or above about 150%; inactive means in between;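 further: fluorescent Galphao activated with aluminum fluoride binding bead-coupled RGS4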
GSH bead fluor: compound fluoresces at 488/530 nm on GSH beads | GSH beads flow cytometry, compound fluorescence 488/530 nm; hits give high values | fluorescence (KMESF) at 10 µM | hit rate 0.25% among 190,000; in the data active means fluorescence above about 89;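 further: glutathione beads carrying GST-tagged Bcl family fusion proteins plus one bare bead set; values are compound well signal with DMSO vehicle wells as background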
RGS8-Gao: human RGS8-Galphao interaction regulation; P09471; multiplexed bead flow cytometry, RGS8-Galphao binding; actives lie on both sides; response (percent of control binding), % at 10 µM; hit rate 0.34% among 220,000; AID 1423; in the data active means response below about 60% or above about 140%; inactive means in between;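 further: Galphao activated as the GDP aluminium fluoride complex binding bead-coupled RGS8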
RGS16-Gao: RGS16-Galphao interaction regulator (human) | binding response (% of control), % at 10 µM | AID 1441 | hit rate 0.38% among 220,000 | bead-based flow cytometry RGS16-Galphao binding, fluorescence; actives lie on both sides; call rule not given here;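 further: Galphao activated by GDP with aluminum fluoride before binding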
The depositor's hits bear a star; i = inactive; ? = inconclusive; . = no result shown; + = active, no number; [ ] = remark or other dose. Hits are enriched below; roughly 1.2% of the tested compounds scored in any of these assays.

SMILES | RGS7-Gao reg | Avidin fluor | RGS4-Gao reg | GSH bead fluor | RGS8-Gao | RGS16-Gao
O=C(c1ccco1)N1CCN(C(c2ccc(F)cc2)c2nnnn2Cc2cccs2)CC1 (stereo not drawn) | 100.9 | 7 | 106.5 | 260* | 110.6 | 126.7
COCCCn1c(=N)c(C(=O)NCC2CCCO2)cc2c(=O)n3ccccc3nc21 (stereo not drawn) | 98.2 | 18 | 97.2 | 15 | 98.9 | 99.0
CCN1/C(=C/c2ccc3cc(C)ccc3[n+]2CC)Sc2ccccc21 | 225.3*[activator] | 11 | 168.7*[activator] | 7 | 109.6 | 109.8
COCCCNCC(O)C(F)(F)F (stereo not drawn) | 95.2 | 9 | 98.1 | 16 | 99.0 | 99.2
CCN(CC)CCCN(Cc1cc2cc3c(cc2[nH]c1=O)OCCO3)C(=O)Nc1ccccc1 | 106.5 | 54* | 102.3 | 14 | 98.3 | 103.2
Cc1ccc(-c2nn(CC(=O)NCc3cc(-c4nn(C)c(=O)c5ccccc45)ccc3C)c(=O)c3ccccc23)cc1 | +[activator] | 487* | +[activator] | 25 | 209.2*[activator] | i
O=C(Nc1cccc([N+](=O)[O-])c1)C12CC3CC(C1)CC(n1cnc([N+](=O)[O-])n1)(C3)C2 | 101.5 | 10 | 106.8 | 9 | 101.4 | 100.7
COc1cccc2sc(NC(=O)c3ccc(Br)s3)nc12 | 86.8 | 7 | 86.9 | 265* | 90.7 | 92.2
CC(=O)Nc1ccc(C(=O)N(C)C(C(=O)Nc2ccccc2)c2ccccn2)cc1 (stereo not drawn) | 96.2 | 11 | 99.9 | 13 | 101.1 | 98.7
COc1cccc(N/C=C/C(=O)c2ccc(Cl)cc2)c1 | 94.6 | 1 | 88.6 | 6 | 81.5 | 65.5
O=C(NCC(=O)N(c1cccnc1)C(C(=O)NC1CCCC1)c1ccco1)c1cccs1 (stereo not drawn) | 113.1 | 57* | 104.9 | 28 | 101.1 | 100.6
OCC1(Cc2cccc(Cl)c2)CCCN(Cc2cnn(-c3ccccc3)c2)C1 (stereo not drawn) | 101.3 | 3 | 97.1 | 10 | 101.6 | 98.1
CC(=O)Nc1ccc2c(c1)C(=O)c1ccccc1C2=O | 113.9 | 59* | 106.2 | 27 | 101.4 | 100.7
O=C(CSc1nnc(-c2ccncc2)n1-c1ccc(Cl)cc1)N1CCOCC1 | 131.8 | 77* | 107.3 | 18 | 98.1 | 104.4
O=C(CSc1ncn[nH]1)Nc1ccc(OCc2ccccc2)cc1 | 106.4 | 14 | 102.2 | 14 | 103.9 | 104.8
COC(=O)c1[nH]c2cccc(OC)c2c1NC(=O)CCN1CCC(C)CC1 | 100.3 | 33 | 100.3 | 22 | 101.0 | 101.1
CCCC(=O)OCC(=O)Nc1cc(C(C)(C)C)nn1-c1ccccc1 | 112.5 | 14 | 118.3 | 91* | 103.0 | 117.6
COc1ccc(C2CC(c3ccccc3)=NN2C(=S)Nc2ccccc2)cc1 (stereo not drawn) | 109.1 | 25 | 104.3 | 9 | 101.6 | 103.5
Cc1cnc(NC(=O)CSc2nnc(-c3cccs3)n2C)s1 | 93.8 | 7 | 89.8 | 269* | 95.5 | 92.1
Cc1nn(C)c(C)c1CN(Cc1nc(CCC(C)C)no1)C(C)C | 104.9 | 14 | 102.4 | 15 | 102.1 | 108.4
O=C(Oc1cccnc1)c1cccc(Cl)c1 | 104.4 | 6 | 106.8 | 267* | 106.4 | 110.7
COCCN1C(=O)c2ccccc2C(C(=O)Nc2ccc3c(c2)OCCO3)C1c1ccc(F)cc1 (stereo not drawn) | 114.9 | 62* | 103.6 | 8 | 99.2 | 96.2
CC(=O)c1cccc(NC(=O)C(=O)c2cn(CC(=O)N3CCCCC3)c3ccccc23)c1 | 99.3 | 24 | 102.0 | 22 | 102.1 | 100.3
CCC(C)NS(=O)(=O)c1ccc(OCC(=O)NCc2ccccn2)cc1 (stereo not drawn) | 109.8 | 16 | 103.7 | 14 | 102.3 | 107.1
CN(C(=O)Cc1noc2ccccc12)c1ccccc1 | 94.0 | 5 | 94.0 | 20 | 91.6 | 76.2
COC(=O)c1cc(C)[nH]c2c(C)cc3nc4ccccc4c3c12 | ? | 6 | 100.5 | . | 107.2 | 105.0
N=c1c(C(=O)NCc2ccc(F)cc2)cc2c(=O)n3ccccc3nc2n1CC1CCCO1 (stereo not drawn) | 105.5 | 90* | 93.6 | 16 | 96.7 | 89.3
O=c1c2ccccc2nc(SCc2cccc(F)c2)n1Cc1ccco1 | 122.4 | 72* | 107.8 | 25 | 99.8 | 109.0
O=C(c1cnn2c(C(F)(F)F)cc(-c3cccs3)nc12)N1CCN(C(c2ccccc2)c2ccccc2)CC1 | 96.5 | 5 | 96.6 | 126* | 103.4 | 107.6
CSC1=NSC2=NC(=O)/C(=C/c3coc4ccc(O)cc4c3=O)C(=N)N12 | 92.0 | 13 | 97.1 | 15 | 96.3 | 97.3
